# MenB inh: inhibitors of Mycobacterium tuberculosis MenB enzyme; actives 0.43% (n = 100,000); P9WNP5; inhibition, % (concentration not given with the values); MenB enzyme assay, absorbance read-out; in the data active means inhibition above about 21%, passing the limit was not always enough
# Mtb MbtI inh: MbtI salicylate synthase inhibition; inhibition, % (concentration not given with the values); AID 493033; P9WFX0; actives 0.89% (n = 100,000); purified MbtI enzyme, fluorescence intensity read-out; in the data active means inhibition mostly above about 56%, no sharp cut-off; inactive means mostly below about 77%
# Target sequence (P9WFX0 whole entry, looked up): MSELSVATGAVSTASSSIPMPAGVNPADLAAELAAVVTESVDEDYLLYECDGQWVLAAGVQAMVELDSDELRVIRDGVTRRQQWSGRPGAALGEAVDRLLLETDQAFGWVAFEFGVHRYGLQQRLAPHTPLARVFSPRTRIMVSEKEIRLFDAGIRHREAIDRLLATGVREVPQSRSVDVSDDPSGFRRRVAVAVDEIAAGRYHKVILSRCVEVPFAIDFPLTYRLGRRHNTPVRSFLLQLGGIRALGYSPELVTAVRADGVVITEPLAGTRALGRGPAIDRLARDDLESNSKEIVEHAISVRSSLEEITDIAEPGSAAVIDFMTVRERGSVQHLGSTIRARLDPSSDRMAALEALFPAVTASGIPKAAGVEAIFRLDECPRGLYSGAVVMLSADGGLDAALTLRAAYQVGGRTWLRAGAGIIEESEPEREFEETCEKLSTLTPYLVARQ
# Polio RdRp inh: poliovirus RNA polymerase inhibition; poliovirus polymerase elongation, fluorescence polarization; stronger effect = lower value; % elongation, % (compound at 16.7 µg/mL); actives 0.66% (n = 150,000); in the data active means % elongation below about 90%
# AID504770: growth inhibitors of E. coli YBA685 in a screen for V. cholerae RctB (chromosome II replication) inhibitors. E. coli YBA685 rctB-dependent plasmid, OD600 growth, 3 h; stronger effect = lower value. AID 504770. z-score (no concentration beside the values). actives 0.27% (n = 130,000); in the data active means z-score below about -2, passing the limit was not always enough
# Hits are given with their value; 0 = inactive; - = not tested or not shown; + = active, no number; ! = not active in a repeat. Most compounds without a hit are left out; they make up all but 1.4% or so of the library.
SMILES,MenB inh,Mtb MbtI inh,Polio RdRp inh,AID504770
O=C(Nc1ccc(N2CCOCC2)c2nonc12)c1ccco1,0,0,0,0
COCc1cc(C)nc2sc3c(=O)[nH]c(-c4ccccc4O)nc3c12,0,-,0,0
COc1cccc(N2C(=O)CC(Sc3ccccc3N)C2=O)c1 (stereo not drawn),-,-,-,0
N#Cc1cnc(SCCc2ccccc2)nc1N,33.1,0,0,0
Cc1ccc(C(=O)N2CCN(c3ncnc4c3cnn4-c3ccccc3)CC2)cc1,0,0,0,-4.2
O=C(c1cc(=O)[nH]c2ccccc12)N1CCCc2ccccc21,0,0,-,0
CCCc1ccc(OCC(=O)Nc2scc(-c3cccs3)c2C(=O)OC)cc1,-,-,74.0,-
O=C(Nc1ccccc1)N(Cc1nnc2n1CCCCC2)c1ccc(I)cc1,0,-,90,0
O=C(Oc1ccc(F)cc1)c1nsc(Cl)c1Cl,0,-,88,0
Cc1ccccc1N1C(=O)C(O)C(O)C1=O (stereo not drawn),-,0,-,0
N#Cc1ccc(CSc2nnnn2C2CC2)cc1,0,0,35,0
O=C1CCCC2=C1C(c1cccs1)C1C(=O)c3ccccc3C1=N2 (stereo not drawn),0,-,72,0
CC(=O)n1c2ccccc2c2nc(N)sc21,0,0,81,0
COC(=O)c1cc(C)sc1N,0,95,0,0
Cc1c(Cl)cccc1N1C(=O)CC(Sc2nnnn2-c2ccccc2)C1=O (stereo not drawn),0,98,0,0
O=C(OCC(=O)N1CCCC1)c1cn(-c2ccccc2)nc1-c1ccccc1,-,0,0,0
O=S(N=C(c1ccccc1)c1ccccc1)c1ccccc1 (stereo not drawn),0,68.2,0,0
COC(=O)c1c(-c2cccs2)csc1NC(=O)c1cc(OC)c(OC)c(OC)c1,-,-,73,-
CCC(C)NC(=O)c1cnn2c(C)cc(C)nc12 (stereo not drawn),0,0,0,0
COc1ccc(-c2nnc3sc(C(C)N4C(=O)c5ccccc5C4=O)nn23)cc1 (stereo not drawn),0,0,0,0
O=C(/C=C/c1ccco1)N1C(=Nc2ccccc2)SCc2ccccc21,0,0,0,0
COc1cccc(N(Cc2nnc3n2CCCCC3)C(=O)Nc2ccccc2)c1,-,-,0,-
CNC(=S)NCCN1C(=O)S/C(=C\c2cccnc2)C1=O,0,0,0,-3
O=[n+]1cc(-c2ccc(F)cc2)n([O-])c2c1CCCC2,0,0,0,0
COc1ccc(Cn2c(=O)[nH]c3cc(C(=O)N4CCN(c5cccc(Cl)c5)CC4)ccc3c2=O)cc1,-,-,0,-
SMILES,MenB inh,Mtb MbtI inh,Polio RdRp inh,AID504770
COC(=O)c1ccccc1N1C(=O)C=CC1=O,-,-,-,-2.5
Cc1nn(-c2ccccc2)c2c1CC1(C(=O)NC(=O)c3ccccc31)C1CCCN21 (stereo not drawn),0,0,83,0
C=CCN(CC=C)Cn1nc(Nc2ccccc2F)sc1=S,0,99,0,0
CN(C)S(=O)(=O)c1cc(C(=O)NCCc2ccccc2)c(Cl)cc1Cl,-,-,-,0
COc1ccccc1-c1noc(-c2ccccc2C(=O)NCc2ccco2)n1,0,59,0,0
CC12CCC(=O)N1C(C(=O)O)Cc1c2[nH]c2ccccc12 (stereo not drawn),0,0,85,0
CSC(SC)=C(C#N)S(C)(=O)=O,0,68,0,0
CCc1cc(-c2nn(CN3CCOCC3)c(C)c2-c2nc3ccccc3n2C)c(O)c(CN2CCOCC2)c1O,0,0,0,0
O=C1CCCC1Sc1nnnn1-c1ccccc1 (stereo not drawn),0,0,0,0
O=C(Cc1nc2ccccc2s1)c1ccccc1,-,0,72.0,0
Cc1ccc2oc(=O)c(/C=C(\O)CC(C)C)nc2c1,69,0,0,0
CCCOc1ccc(C(=O)CCN(C)C)cc1,0,59,0,0
CCN1CCc2c(sc(=NC(=O)c3ccc(F)cc3)n2C(=O)c2ccc(F)cc2)C1,0,0,65.0,0
Cc1ccc(C(=O)NC2(O)C(=O)c3ccccc3C2=O)cn1,-,-,-,0
c1ccc(-c2nnc3n2N=C(c2cccs2)CS3)cc1,0,0,0,0
CCOC(=O)c1c(C)c(C)c(C)[nH]c1=S,0,91,0,0
CC(C)NCC(O)Cn1ccc(C(F)(F)F)n1 (stereo not drawn),-,-,-,0
C=CCN1C(=O)NC(=O)/C(=C/C=C/c2ccccc2)C1=O,0,0,0,0
O=C(O)CCC(=O)c1cccs1,-,0,82,0
Cc1ccccc1NC(=O)N1CCCC(c2nc(-c3ccc(F)cc3)no2)C1 (stereo not drawn),29,0,0,0
O=C(Nc1ccccc1)Nc1ccc2snnc2c1,0,0,0,-2.6
O=C(Nc1ccccc1)c1ccccc1OCC(=O)N1CCCC1,0,0,0,-3
O=C(Cn1nnc(-c2ccncc2)n1)N(C1CCCCC1)C1CCCCC1,+,0,0,0
COc1cc(C2=Nc3c(c(C)nn3-c3ccccc3)P(=O)(N3CCOCC3)O2)cc(OC)c1OC (stereo not drawn),0,0,0,0
Cc1ccc(-n2[nH]c(=O)c(N=O)c2O)cc1C,0,0,78,0
SMILES,MenB inh,Mtb MbtI inh,Polio RdRp inh,AID504770
COc1cccc(N2CC(NC(=O)/C=C\c3ccc4c(c3)OCO4)CC2=O)c1 (stereo not drawn),-,-,81,-
COc1ccc(OC)c(CNC(=O)CSc2c3c(nc4cc(Cl)ccc24)CCCC3)c1,-,-,74.0,-
Cc1cc(C=Nc2ccc(Cl)cc2O)c(C)n1C,0,0,0,0
Cc1ccc(S(=O)(=O)NC(=O)CC#N)cc1,0,0,0,0
CC12CC(C)(C)C(C#N)(C(N)=C1C#N)C(=C(C#N)C#N)N2 (stereo not drawn),0,0,83,0
CCOc1ccc(CCNC(=O)Nc2cn(C)c(=O)c3ccccc23)cc1OCC,0,0,0,0
CC(c1n[nH]c(=S)n1Cc1ccccc1)N(C)C (stereo not drawn),0,59,0,0
COc1ccc(C(=O)NCC23C=CC(O2)C2C(=O)N(c4ccccc4C)C(=O)C23)cc1 (stereo not drawn),0,65.3,0,0
CCOC(=O)CSc1n[nH]c(=S)s1,0,90,0,0
Nc1ccc2c(c1)OC1(O)c3ccccc3C(=O)C21O (stereo not drawn),0,0,0,0
N#CCc1ccc(OC(F)F)cc1,0,0,31,0
C=CCNC(=O)CSc1nc(O)cc(=O)[nH]1,-,-,-,0
C=CCn1c(COc2ccccc2)n[nH]c1=S,0,-,0,0
O=C(c1cccnc1Nc1ccccc1F)N1CCCCC1,38.8,0,0,0
CC(C)CC(C(=O)c1c(N)n(C)c(=O)n(C)c1=O)N1C(=O)c2ccccc2C1=O (stereo not drawn),0,0,0,0
O=C(OCC1CCNCC1)c1ccc2c(c1)OCO2,0,0,0,0
CC1=CC(C)(C)c2ccccc2N1Cc1ccccc1,0,-,0,0
CCOC(=O)c1cnc(Nc2nc3ccccc3o2)nc1-c1ccccc1,-,0,-,0
CCOC(=O)c1cc(-c2ccccc2)n(CC(=O)N2CCCCCC2)c1C,0,0,0,0
CCOc1ccc(NC(=O)c2cn(CC(C)C)c(=O)c3c2c2ccccc2n3C)cc1,0,0,0,-2.9
O=C(CC1OC(=O)c2ccccc21)c1ccccn1 (stereo not drawn),-,-,-,0
O=c1cc(-c2ccccc2)sc(=O)[nH]1,0,-,0,0
CN(C)CCCNCc1ccco1,0,0,0,0
CCOc1ccc(CCNC(=O)c2cnc3c(-c4ccc(F)cc4)c(C)nn3c2C)cc1,-,-,0,-

# Assay outcomes as filed in PubChem.
